The supplement of paper PMC13380429
Values without a mark were called inactive.

System: Vero E6 infected with SARS-CoV-2
Experiment: inhibition of SARS-CoV-2 cytopathic effect; higher = more antiviral protection, active = above 15
Settings: 48 h

SMILES | inhibition of SARS-CoV-2 cytopathic effect (1 nM) [%] | inhibition of SARS-CoV-2 cytopathic effect (8.33 nM) [%] | inhibition of SARS-CoV-2 cytopathic effect (100 nM) [%] | inhibition of SARS-CoV-2 cytopathic effect (833.33 nM) [%] | inhibition of SARS-CoV-2 cytopathic effect (10000 nM)
CC[C@@H]1/C=C(\C)C[C@H](C)C[C@H](OC)[C@H]2O[C@@](O)(C(=O)C(=O)N3CCCC[C@H]3C(=O)O[C@H](/C(C)=C/[C@@H]3CC[C@@H](O)[C@H](OC)C3)[C@H](C)[C@@H](O)CC1=O)[C@H](C)C[C@@H]2OC [ascomycin] | 1.02 | 2.65 | 2.8 | 2.76 | 1.33%
Cc1c(-c2ccnn2C)cc(C(=O)NCc2ccc(S(C)(=O)=O)cn2)c(=O)n1-c1cccc(C(F)(F)F)c1 | -2.24 | -0.81 | -0.79 | -2.96 | -0.81%
Nc1nc2c(ncn2COCCO)c(=O)[nH]1 [acyclovir] | 12.6 | 6.63 | 6.1 | 7.16 | 2.2%
CC(C)c1c(NC(=O)Nc2ccc(Cl)cc2)c(=O)n(-c2ccccc2)n1C | 0.15 | 0.39 | 0.07 | -1.16 | -0.11%
Cc1noc(NS(=O)(=O)c2cccc3c(N(C)C)cccc23)c1C | 0.18 | 0.76 | 0.03 | 1.44 | 0.04%
C[C@]12C=CC(=O)N[C@@H]1CC[C@@H]1[C@@H]2CC[C@]2(C)[C@@H](C(=O)Nc3cc(C(F)(F)F)ccc3C(F)(F)F)CC[C@@H]12 [dutasteride] | -4.2 | -3.31 | 1.66 | -2.35 | -7.18%
O=C(O)C1=CO[C@@H](O[C@@H]2O[C@H](CO)[C@@H](O)[C@H](O)[C@H]2O)[C@@H]2C(CO)=CC[C@H]12 [Geniposidic acid] | -0.41 | 3.01 | 0.36 | -1.23 | 1.07%
CCOC(=O)[C@@H](C)Oc1ccc(Oc2nc3ccc(Cl)cc3o2)cc1 [fenoxaprop-p-ethyl] | 0.1 | -0.32 | -2.57 | 2.13 | -0.66%
NC1CCN(c2nc3c(cc2F)c(=O)c(C(=O)O)cn3-c2ccc(F)cc2F)C1 (stereo not given) [tosufloxacin] | -2.93 | 0.34 | -3.49 | -3.32 | -0.08%
CN1C(=O)N(c2ccc(C#N)c(C(F)(F)F)c2)C(=O)[C@]1(CO)c1ccccc1 [GLPG0492-R-enantiomer] | 2.05 | 2.68 | 0.3 | 1.61 | 2.02%
CC1CNc2c(cccc2S(=O)(=O)N[C@@H](CCCNC(=N)N)C(=O)N2CC[C@@H](C)C[C@@H]2C(=O)O)C1 (mixture of isomers) [argatroban] | -2.89 | 2.45 | 0.37 | 0.05 | -0.11%
CCOc1ccc(Cc2nccc3cc(OCC)c(OCC)cc23)cc1OCC [ethaverine] | -8.51 | -11.9 | -9.06 | -7.91 | -8.28%
COc1ccnc(C[S+]([O-])c2nc3cc(OC(F)F)ccc3[nH]2)c1OC (stereo not given) [pantoprazole] | -1.17 | -2.35 | -4.09 | 0.78 | 0.79%
CCCc1nn(C)c2c(=O)[nH]c(-c3cc(S(=O)(=O)N4CCN(C)CC4)ccc3OCC)nc12 [sildenafil] | 2.67 | 2.01 | 0.47 | 2.04 | -2.29%
CN(C)C(=O)Nc1cccc(-c2ccc(N(C)C)cc2)c1 [atglistatin] | -1.57 | -1.64 | 1.22 | 0.77 | 1.31%
C#Cc1cccc(Nc2ncnc3cc(OCCOC)c(OCCOC)cc23)c1 [erlotinib] | -0.8 | -0.26 | -1.96 | -4.63 | -14.6%
C[C@@H](O[C@H]1OCCN(Cc2nn[nH]c2CN(C)C)[C@H]1c1ccc(F)cc1)c1cc(C(F)(F)F)cc(C(F)(F)F)c1 | -0.75 | -1.76 | -0.97 | -4.49 | 7.29%
CC1(N2CCC(n3c([C@@H]4CCCNC4)nc4ccccc43)CC2)CCCCCCC1 | 0.07 | 0.4 | -0.65 | -3.36 | 83.5% (active)
CCn1c2ccccc2c2cc(CNCc3ccccc3OC)ccc21 | 3.14 | 2.16 | 0.25 | -1.14 | -6.1%
CN[C@@H](C)C(=O)N[C@H](C(=O)N1CCC[C@H]1C(=O)Nc1sc(-c2ncco2)nc1-c1ccccc1)C1CCCCC1 | -0.55 | -0.2 | -0.7 | 0.89 | 0.18%
N[C@]1(C(=O)O)CC[C@@H](C(=O)O)C1 | 1.21 | 2.87 | 0.81 | 1.58 | 1.7%
O=C(O)c1ccccc1 [benzoic-acid] | 0.45 | -0.31 | -1.57 | -0.13 | -0.09%
O=c1[nH]c(=O)n([C@H]2C[C@H](O)[C@@H](CO)O2)cc1C(F)(F)F [trifluridine] | -2.13 | 0.14 | 0.73 | 1.01 | -1.77%
C#C[C@]1(O)CC[C@H]2[C@@H]3CCC4=CC(=NO)CC[C@@H]4[C@H]3CC[C@@]21CC (mixture of isomers) [norelgestromin] | -0.39 | -1.06 | 1.68 | 2.43 | 2.14%
